From PubChem BioAssay AID1851 (National Center for Advancing Translational Sciences (NCATS), 2009) come the findings set out here.

Molecules are shown by their SMILES. Hit rate of the full screen: of about 16,000 compounds, about 5,800 (36%) were called active. Inconclusive results (about 23%) are left out. Some of the results follow. A number with no mark means an inactive call. Calls come from the whole dose curve; as a rule, active = well fitted curve in the direction sought with a large enough effect; inconclusive = small, poorly fitted or top-dose-only effect, or effect the other way; inactive = no such curve, though single readings can be large or run the other way.

What is called AC50 is the midpoint of the concentration-response curve, whichever way the signal moves.
% is set by controls: 0 for no effect and ±100 for the full control effect.

The target of the experiment is Cytochrome P450 2C19 (Homo sapiens) (UniProt P33261). The experiment is described as follows: Cytochrome panel assay with activity outcomes. As to conditions: recombinant CYP, pro-luciferin dealkylation, luminescence, p450-cyp2c19; series mostly up to 57.1 µM; activity, negative = inhibition: at the top concentration.
Sequence of Cytochrome P450 2C19 (Homo sapiens) (P33261 whole entry, looked up): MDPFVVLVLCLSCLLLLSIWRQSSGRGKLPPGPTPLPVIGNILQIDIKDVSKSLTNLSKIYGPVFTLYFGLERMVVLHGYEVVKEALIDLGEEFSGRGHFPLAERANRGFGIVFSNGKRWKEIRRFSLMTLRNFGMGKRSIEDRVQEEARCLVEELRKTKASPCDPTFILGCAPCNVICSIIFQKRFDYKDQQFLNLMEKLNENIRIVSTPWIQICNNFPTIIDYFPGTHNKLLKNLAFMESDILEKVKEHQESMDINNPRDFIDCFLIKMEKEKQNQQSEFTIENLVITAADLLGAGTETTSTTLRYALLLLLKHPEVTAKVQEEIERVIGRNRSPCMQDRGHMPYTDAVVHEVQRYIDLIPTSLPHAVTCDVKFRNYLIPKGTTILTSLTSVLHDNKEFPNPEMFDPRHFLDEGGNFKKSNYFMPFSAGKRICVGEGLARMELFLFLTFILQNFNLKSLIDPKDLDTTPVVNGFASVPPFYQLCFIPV
For `CN(C)Cc1ccccc1-c1cncnc1NCc1cccs1`, the “activity, negative = inhibition” value was -4.64%. Turning to `O=C(Nc1cccc(F)c1)N1CC[C@@]2(CCCNC2)C1`, the “activity, negative = inhibition” value was -4.59%.

Regarding `O=C(/C=C/c1ccc2ccccc2c1)c1ccoc1`, the AC50 was 2000 nM (active). Still for that read-out and setting: as for `COc1ccc(C(=O)CN(C(=O)c2ccc(Cl)cc2)N2C(=O)c3ccccc3C2=O)cc1`, the figure is 4470 nM (active).

As to `Cc1ccc(S(=O)(=O)CC(O)CN2CCCC2=O)cc1` (centres undefined), the AC50 is 10000 nM (active).

Take `O=C(c1cccc(F)c1)N1CCC2(CCN(Cc3cc(C(F)(F)F)cc(C(F)(F)F)c3)CC2)CC1`: the “activity, negative = inhibition” value is 22.7%. Still for that read-out and setting: as for `CCCN1C[C@@H](CSC)C[C@H]2c3cccc4[nH]cc(c34)C[C@@H]21`, the figure is 43.8%. Consider `CC(C)(N)C(=O)N[C@@H]1C(=O)N2[C@@H]1SC(C)(C)[C@H]2C(=O)O`, for which the activity, negative = inhibition was 2.03% [at 11.4 µM]. For `O=C(c1ccccc1-c1nc(-c2ccccc2)no1)N1CCOCC1`, the “activity, negative = inhibition” value was -3.39%. As for `O=S(=O)(N/N=C/c1ccc2c(c1)OCCO2)c1ccc(Cl)cc1`, the AC50 was 2820 nM (active). On the same count and under the same terms, as for `O=S(=O)(N/N=C\c1ccc2c(c1)OCO2)c1ccc(Cl)cc1`, the figure is 794 nM (active). For `O=C(Nc1ccc(C(=O)Nc2ccc(C(=O)Nc3ccc(S(=O)(=O)O)c4cc(S(=O)(=O)O)cc(S(=O)(=O)O)c34)cc2)cc1)Nc1ccc(C(=O)Nc2ccc(C(=O)Nc3ccc(S(=O)(=O)O)c4cc(S(=O)(=O)O)cc(S(=O)(=O)O)c34)cc2)cc1`, the “activity, negative = inhibition” value is -38.1%. For `O=C(COc1ccc(Cl)cc1)NCCC1=CCCCC1`, the AC50 is 3980 nM (active). Take `Cc1nnc(N(C)C(=O)c2ccccn2)s1`: the “activity, negative = inhibition” value was -2.67%. On the same count and under the same terms, next, `CC(=O)OCC(=O)[C@]12OC(C)(C)O[C@@H]1C[C@H]1[C@H]3CC=C4C[C@@H](O)CC[C@]4(C)[C@H]3CC[C@]12C`: 4.13% [at 11.4 µM]; `Cc1ccc(S(=O)(=O)N[C@H]2COC(=O)C/C=C\[C@H](C)[C@@H](NS(=O)(=O)c3ccc(C)cc3)COC(=O)C/C=C\[C@@H]2C)cc1`: 18.4% [at 11.4 µM]. On the same count and under the same terms, as for `C[C@@H](CSC(=N)N)C(N)=O`, the figure is 27.2% [at 11.4 µM]. As for `CN(Cc1ccco1)c1ncncc1-c1cccnc1`, the AC50 is 10000 nM (active). On the same count and under the same terms, next, `CC(NC(=O)c1ccccc1)c1nc2ccccc2n1Cc1ccccc1F` (centres undefined): 8910 nM (active). Still for that read-out and setting: as for `Cc1cc(NC(=S)NC(=O)CC(C)C)ccc1Br`, the figure is 3550 nM (active). With `COc1ccc(OC)c(NC(=O)C(CC(=O)O)NCc2ccco2)c1` (centres undefined), the “activity, negative = inhibition” value is -7.23%. For the compound `CCn1c2ccc(Cl)cc2c2nc3ccccc3nc21`, the AC50 is 14100 nM (active). For `O=C(CN1C(=O)NC2(CCCC2)C1=O)NCCC1=CCCCC1`, the AC50 is 14100 nM (active). Consider `Cc1cc(NS(=O)(=O)c2ccc(NC(=O)CN3C(=O)c4ccccc4C3=O)cc2)nc(C)n1`, for which the “activity, negative = inhibition” value is -23.3%. Turning to `COc1cccc(-c2cncnc2N(C)Cc2ccco2)c1`, the AC50 was 7940 nM (active). On the same count and under the same terms, as for `CN(C)c1ccc(-c2cncnc2N(C)Cc2ccco2)cc1`, the figure is 251 nM (active); as for `CN(Cc1ccco1)c1ncncc1-c1ccc2c(c1)OCO2`, 126 nM (active). Same read-out and setting: as for `CN(Cc1ccco1)c1ncncc1-c1cccc(C#N)c1`, the figure is 20000 nM (active). For the compound `CCn1c(SCc2cccc(C)c2)nnc1-c1ccc(C)cc1`, the AC50 is 2240 nM (active).

As to `O=C(CN1CCN(c2ncccn2)CC1)NCCC1=CCCCC1`, the AC50 is 4470 nM (active). Take `CCCCn1nnnc1SCC(=O)N1CCCC1`: the AC50 is 25100 nM (active). The same measure, in the same setting: next, `CCCCn1nnnc1SCC(=O)c1cc(Cl)ccc1OC`: 70.8 nM (active).

For the compound `CCOC(=O)c1c(N2C(=O)Nc3cc(Cl)c(Cl)cc3N2O)sc2c1CCCCC2`, the “activity, negative = inhibition” value was -110%. Same read-out and setting: next, `O=C(CN1CCN(C2CCCCC2)CC1)NCCC1=CCCCC1`: -1.36%.

`c1ccc2c(c1)CCCc1cc(NCCN3CCOCC3)nnc1-2`: the activity, negative = inhibition is 38% [at 25.6 µM]. Turning to `Cc1cc(NC(=O)CSc2nc3ccsc3c(=O)n2Cc2ccccn2)n[nH]1`, the AC50 is 15800 nM (active). The same measure, in the same setting: next, `CSc1ccc(NC(=O)NCCN2CCc3ccccc3C2)cc1`: 15800 nM (active). With `COC(=O)[C@@]1(Cc2ccc(OC)cc2)[C@H]2c3cc(C(=O)N4CCCC4)n(Cc4cc(F)cc5c4OCOC5)c3C[C@H]2CN1C(=O)c1ccccc1`, the AC50 is 7940 nM (active). Take `CCCCc1n[nH]c2c1/C(=N/O)CC(c1ccccc1)C2` (centres undefined): the half-maximal activity concentration (AC50) was 447 nM (active). The same measure, in the same setting: as for `Cc1nc(NC(=O)c2ccccc2)sc1-c1csc(Nc2cccc(F)c2)n1`, the figure is 562 nM (active). `COc1ccccc1CCn1c(=O)c(-c2ccc(F)c(F)c2)nc2cncnc21`: the AC50 was 1260 nM (active).

In the case of `Clc1ccc2c(c1)C1=C(C(c3ccncc3)O2)C(c2ccc(Br)cc2)n2ncnc2N1` (centres undefined), the AC50 is 708 nM (active). Take `CN(C)c1ncc2nc(-c3ccc(F)cc3)c(=O)n(CCc3ccccc3)c2n1`: the “activity, negative = inhibition” value was -11.8%.

Consider `O=C(c1cnccn1)N1CCC2(CCN(Cc3nccs3)CC2)CC1`, for which the “activity, negative = inhibition” value is 21.5%. In the case of `N[C@@H](Cc1cccc([N+](=O)[O-])c1)C(=O)O`, the activity, negative = inhibition was -6.46% [at 11.4 µM].

Regarding `CCOC(=O)N/N=C/c1ccc(C)o1`, the “activity, negative = inhibition” value is -11.5%. `N#Cc1cccc(-c2nc3cnc(N4CCOCC4)nc3n(C3CC3)c2=O)c1`: the “activity, negative = inhibition” value is -17.4%.

Turning to `Nc1nc(-c2cccc([N+](=O)[O-])c2)cc(-c2cc(-c3cccc([N+](=O)[O-])c3)nc(N)n2)n1`, the activity, negative = inhibition was 14.8% [at 11.4 µM]. Same read-out and setting: next, `OC[C@@H]1O[C@@H](n2cnc3c(SCc4ccccc4)ncnc32)[C@@H](O)[C@H]1O`: 1.35% [at 11.4 µM].
